The results in this text go back to article PMC5540273 (PLoS ONE, 2017).

The test system of one assay is PLK2. The following applies: concentration: 1 μM, replicates: in singlicate; n = 1.
The next assay concerns PLK3. The following applies: concentration: 1 μM, replicates: in singlicate; n = 1.
A further assay deals with PLK4. The following applies: concentration: 1 μM, replicates: in singlicate; n = 1.
For the next assay, the system named is PRKCD. The following applies: n = 1.
The next assay deals with PRKCE. The following applies: concentration: 1 μM, replicates: in singlicate; n = 1.
Another assay deals with PRKCH. As to conditions: concentration: 1 μM, replicates: in singlicate; n = 1.
A further assay relates to PRKCI. As to conditions: n = 1.
The test system of the next assay is PRKCQ. As to conditions: concentration: 1 μM, replicates: in singlicate; n = 1.
Another assay relates to PRKD1. As to conditions: concentration: 1 μM, replicates: in singlicate; n = 1.
In the next assay the test system is PRKD2. The following applies: concentration: 1 μM, replicates: in singlicate; n = 1.
[1] abbreviates: concentration: 1 μM, replicates: in singlicate.

Like-named read-outs stand apart in the source and are kept apart here.
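Note: KINOMEscan kinase panel screen.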

On to `CN(C)S(=O)(=O)c1cc(-c2ccc3nccc(-c4cccc(S(N)(=O)=O)c4)c3c2)cnc1N` [GSK1669921], for which the “%Inh” value in the assay with PLK2 was 2%; in the assay with PLK3, 0%; in the assay on PLK4, 0%; in the assay on PRKCD (setting [1]) it was 0%; in the assay with PRKCE, 15%; in the assay with PRKCH, 29%. Further, the “%Inh” value in the assay with PRKCI (setting [1]) is given as 7%; in the assay with PRKCQ, 10%; in the assay with PRKD1, 0%; with PRKD2, 0%.
On to `Cn1cc(-c2ccc3c(c2)CCN3C(=O)Cc2cccc(Cl)c2)c2c(N)ncnc21` [GSK2606590], for which the “%Inh” value in the assay on PLK2 was found to be 0%; in the assay with PLK3 it was 0%; with PLK4, 6%; in the assay with PRKCD (setting [1]), 15%; in the assay with PRKCE it was 0%; in the assay on PRKCH, 27%. The “%Inh” value is 0% in the assay on PRKCI (setting [1]), 10% in the assay with PRKCQ, 0% in the assay on PRKD1 and 0% in the assay on PRKD2.
As to `FC(F)(F)c1ccc(/C=C/c2cncnc2Nc2ccc3[nH]c(Cc4ccccc4)nc3c2)cc1` [GW709199], the “%Inh” value with PLK2 was found to be 0%; in the assay on PLK3, 0%; with PLK4, 0%; in the assay on PRKCD (setting [1]) it was 25%; in the assay with PRKCE, 0%; in the assay on PRKCH it was 0%. The “%Inh” value amounted to 55% in the assay on PRKCI (setting [1]), 0% with PRKCQ, 0% with PRKD1 and 3% in the assay on PRKD2.
Turning to `c1ccc(-c2cnc3nccnn23)cc1` [AH20685], the “%Inh” value worked out at 0% in the assay on PLK2; 0% in the assay on PLK3; 0% with PLK4; 0% in the assay on PRKCD (setting [1]); 0% in the assay on PRKCE; 4% in the assay on PRKCH. In addition, the “%Inh” value was determined as 3% with PRKCI (setting [1]), 0% in the assay on PRKCQ, 0% in the assay with PRKD1 and 0% in the assay on PRKD2.
For `CCn1c(-c2nonc2N)nc2c(C#CC(C)(C)O)ncc(OCCCCN)c21.O=C(O)C(F)(F)F.O=C(O)C(F)(F)F` [GSK507274], the “%Inh” value in the assay on PLK2 was 0%; in the assay with PLK3, 0%; in the assay on PLK4 it was 0%; with PRKCD (1 µM), 91%; with PRKCE it was 98%; in the assay with PRKCH, 97.7%. In addition, the “%Inh” value is recorded as 78% in the assay on PRKCI (1 µM), 86% in the assay with PRKCQ, 29% in the assay on PRKD1 and 23% in the assay with PRKD2.
Turning to `COC(=O)Nc1nc2cc(Oc3ccc(NC(=O)Nc4cc(C(F)(F)F)ccc4F)cn3)ccc2[nH]1.Cl.Cl` [GW681170], the “%Inh” value in the assay with PLK2 worked out at 0%; in the assay on PLK3, 0%; in the assay on PLK4 it was 55%; with PRKCD (setting [1]), 0%; in the assay with PRKCE it was 12%; in the assay on PRKCH it was 14%. The “%Inh” value in the assay on PRKCI (setting [1]) is 26%; in the assay with PRKCQ, 0%; in the assay with PRKD1, 0%; in the assay with PRKD2, 9%.
Regarding `Cc1ccc(F)c(C(=O)Nc2cccc(-c3nn4ccccc4c3-c3ccnc(Nc4cccc(F)c4)n3)c2)c1F` [GSK361061], the “%Inh” value in the assay with PLK2 is recorded as 3%; in the assay with PLK3 it was 9%; in the assay with PLK4 it was 10%; in the assay on PRKCD (setting [1]), 25%; with PRKCE it was 2%; in the assay with PRKCH, 25%. Besides, the “%Inh” value in the assay on PRKCI (setting [1]) is recorded as 0%; in the assay with PRKCQ it was 27%; with PRKD1, 14%; with PRKD2, 12%.
Take `Clc1ccc(-c2nn3ncccc3c2-c2ccnc(Nc3ccc4c(c3)OCCO4)n2)cc1` [GW829116]: the “%Inh” value is 0% with PLK2; 7% in the assay on PLK3; 2% with PLK4; 0% with PRKCD (setting [1]); 1% in the assay with PRKCE; 0% in the assay with PRKCH. The “%Inh” value in the assay on PRKCI (setting [1]) amounted to 0%; in the assay on PRKCQ it was 22%; in the assay on PRKD1 it was 0%; in the assay on PRKD2 it was 1%.
Take `COc1ccc(CNC(=O)NC2CCN(c3ccnc(Nc4ccc(F)cc4)n3)CC2)cc1` [GSK1379788]: the “%Inh” value with PLK2, with PLK3, in the assay with PLK4, with PRKCD (setting [1]), with PRKCE and in the assay with PRKCH was 0% each time. The “%Inh” value in the assay with PRKCI (setting [1]) amounted to 0%; in the assay on PRKCQ, 0%; in the assay with PRKD1 it was 5%; in the assay on PRKD2, 6%.
As for `COc1cc(Nc2nccc(-c3c(-c4cccc(NC(=O)c5c(F)cccc5F)c4)nn4ccccc34)n2)cc(OC)c1OC` [GSK323521], the “%Inh” value in the assay with PLK2 is reported as 0%; in the assay with PLK3, 0%; in the assay on PLK4, 6%; in the assay on PRKCD (setting [1]), 31%; in the assay on PRKCE it was 17%; in the assay on PRKCH, 22%. Moreover, the “%Inh” value with PRKCI (setting [1]) was 27%; in the assay on PRKCQ it was 15%; in the assay on PRKD1, 8%; in the assay with PRKD2, 7%.
